Shown are actives, neighbours in structure and some others; about 2.4% of the full set was active somewhere.
Pol kappa inh: DNA polymerase kappa (human) inhibition | 0.53% of 400,000 active | Potency, µM (doses to about 107 µM), without a hit: at the highest dose activity, negative = inhibition, hits mostly inhibitors | purified Pol kappa, fluorescent DNA synthesis assay, 10 min | AID 588579 | Q9UBT6; also: % is scaled to controls: 0 for no effect and ±100 for the full control effect
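Readout: fluorescence, taken kinetically at 0 and 10 min. Conditions: 10 nM Pol kappa, 15 min RT compound preincubation, 50 nM substrate final. Controls: enzyme-free buffer wells.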
WRN helicase inh-1: blocks human WRN helicase; AID 651768; 0.46% of 360,000 active; Potency, µM (doses to about 114 µM), without a hit: at the top dose activity change, negative = inhibition, actives largely listed as inhibitors; WRN helicase unwinding, fluorescent forked duplex, kinetic; Q14191; also: % is scaled to controls: 0 for no effect and ±100 for the full control effect; nearly all actives have a fitted effect of over 55% in size
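Fluorescence dequenching readout, ex 525 nm/em 598 nm, kinetic mode: forked duplex DNA (100 nM final) with adjacent fluorophore and quencher unwound by WRN (20 nM final) with 2 mM ATP. Compound preincubation 15 min, room temperature.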
Pol beta inh: inhibitors of human DNA polymerase beta; P06746; Pol beta primer extension/strand displacement, fluorescence kinetic; Potency, µM (highest dose often 114 µM), for the others: at the highest dose activity change, negative = inhibition, hits mostly inhibitors; 1.3% of 340,000 active; also: % is scaled to controls: 0 for no effect and ±100 for the full control effect
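Human Pol beta at 10 nM; strand-displacement substrate 50 nM final. Compound exposure 15 min at room temperature before start, reaction 10 min at room temperature.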
Pol iota inh: blocks human DNA polymerase iota activity; Pol iota fluorescent replication assay, 10 min; Potency, µM (series often up to 115 µM), for the others: at the top dose activity, negative = inhibition, most hits filed as inhibitors; 1% of 390,000 active
Target sequence (Q9UNA4 whole entry, looked up): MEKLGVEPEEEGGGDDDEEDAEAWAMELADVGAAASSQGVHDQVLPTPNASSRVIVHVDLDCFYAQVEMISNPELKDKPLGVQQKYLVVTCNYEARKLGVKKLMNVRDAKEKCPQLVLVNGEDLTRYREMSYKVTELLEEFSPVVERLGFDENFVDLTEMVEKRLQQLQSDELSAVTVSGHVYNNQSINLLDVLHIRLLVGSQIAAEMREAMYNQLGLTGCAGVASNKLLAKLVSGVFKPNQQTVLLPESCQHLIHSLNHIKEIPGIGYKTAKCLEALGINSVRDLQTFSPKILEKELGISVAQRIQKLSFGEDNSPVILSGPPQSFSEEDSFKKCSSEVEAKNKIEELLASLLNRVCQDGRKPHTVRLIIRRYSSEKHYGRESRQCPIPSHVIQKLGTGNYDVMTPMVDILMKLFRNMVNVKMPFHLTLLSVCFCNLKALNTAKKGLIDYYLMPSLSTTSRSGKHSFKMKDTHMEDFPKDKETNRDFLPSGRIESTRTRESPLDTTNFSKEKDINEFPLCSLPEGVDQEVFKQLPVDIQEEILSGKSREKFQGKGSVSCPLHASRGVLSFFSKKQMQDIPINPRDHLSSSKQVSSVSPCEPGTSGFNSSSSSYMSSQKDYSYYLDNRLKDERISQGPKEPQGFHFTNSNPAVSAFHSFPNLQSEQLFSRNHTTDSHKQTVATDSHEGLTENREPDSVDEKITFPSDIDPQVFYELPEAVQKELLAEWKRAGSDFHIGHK
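Fluorescent replication assay read twice, at 0 min and 10 min after adding 50 nM (final) substrate. Enzyme (10 nM) and compounds were first incubated 15 min at room temperature; enzyme-free buffer wells were negative controls.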
FEN1 inhibitor: human FEN1 inhibition; P39748; Recombinant FEN1 flap cleavage, fluorescence, 15 min; AID 588795; 0.35% of 390,000 active; Potency, µM (top dose mostly 114 µM), without a hit: at the highest dose activity change, negative = inhibition, actives largely listed as inhibitors; also: % is scaled to controls: 0 for no effect and ±100 for the full control effect; nearly all actives have a fitted effect of over 65% in size
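Quantitative HTS format: each compound was titrated, incubated with 10 nM nuclease for 15 min at room temperature, then challenged with flap substrate at 50 nM final. Signal change over 15 min gave concentration–effect curves.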
Pol eta inh: blocks human DNA polymerase eta activity. Q9Y253. recombinant Pol eta, fluorescent DNA replication assay. Potency, µM (titrated, usually from 114 µM), without a hit: at the highest dose activity change, negative = inhibition, actives largely listed as inhibitors. 1.2% of 390,000 active; also: % is scaled to controls: 0 for no effect and ±100 for the full control effect
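Pol eta (10 nM) was preincubated with compounds for 15 min at room temperature, after which fluorescent replication substrate (50 nM final) was added to start the reaction. Fluorescence was read kinetically at 0 and 10 min.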
WRN helicase inh-2: WRN helicase inhibition, cherry-pick retest | shares compounds with WRN helicase inh-1 | WRN helicase DNA unwinding, fluorescence kinetic | Potency, µM (doses to about 57.1 µM), for the others: at the highest dose activity, negative = inhibition, actives largely listed as inhibitors | 63% of 610 active | AID 720497; also: nearly all actives have a fitted effect of over 65% in size
TO DNA binding: counter-screen for WRN helicase inhibitors: DNA binding; shares compounds with WRN helicase inh-1; thiazole orange DNA binding displacement, fluorescence; Potency, µM (titrated, usually from 57.1 µM), inactives show top-dose activity change, negative = inhibition, hits mostly inhibitors; 10% of 610 active; AID 720499;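 also: drop in dye fluorescence marks compound binding to DNA; % is scaled to controls: 0 for no effect and ±100 for the full control effect; nearly all actives have a fitted effect of over 60% in size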
BLM helicase inh: BLM helicase inhibition, WRN selectivity check | shares compounds with WRN helicase inh-1 | Recombinant BLM helicase DNA unwinding, red fluorescence | Potency, µM (top dose mostly 57.1 µM), for the others: top-dose activity change, negative = inhibition, hits mostly inhibitors | 60% of 610 active | AID 720503; also: nearly all actives have a fitted effect of over 60% in size
Starred values were filed as active, the others as inactive; [ ] = another dose, or the depositor's remark. Calls follow the shape of the dose curve; as a rule, active = well fitted curve in the direction sought with a large enough effect; inconclusive = small, poorly fitted or top-dose-only effect, or another doubt; inactive = no such curve, though single readings can be large; an effect the other way counts as inactive or inconclusive. Potency is read from the fitted curve at half-maximal effect.

Results for CSc1nc(SCCO)c2sc3nc(-c4ccco4)c4c(c3c2n1)CC(C)(C)OC4 ?
Pol kappa inh: -32%; WRN helicase inh-1: 50µM*; Pol beta inh: 1.6µM*; Pol iota inh: 22µM*; FEN1 inhibitor: -1%; Pol eta inh: 79µM*; WRN helicase inh-2: 7.6µM*; TO DNA binding: 15µM*; BLM helicase inh: 2.2µM*

How did O=c1c(O)c(-c2ccccc2O)oc2cc(O)cc(O)c12 do in these assays?
Pol kappa inh: 4%[60.1 µM]

Results for C=CS(=O)(=O)c1sc(Cl)c(N2CCOCC2)c1[N+](=O)[O-] ?
Pol kappa inh: -31%; WRN helicase inh-1: 32µM*; Pol beta inh: -29%; Pol iota inh: inconclusive; FEN1 inhibitor: -8%; Pol eta inh: inconclusive; WRN helicase inh-2: 14µM*; TO DNA binding: -25%; BLM helicase inh: 3.4µM*

What do the screens show for `Cc1ccc(C(=O)c2oc3ccccc3c2NC(=O)COc2ccccc2Cl)cc1`?
Pol kappa inh: 0%; Pol beta inh: -20%; Pol iota inh: 15%; FEN1 inhibitor: 4%; Pol eta inh: -15%

How did O=c1cc(O)c2sc3nc(C(F)(F)F)c4c(c3c2[nH]1)CCCCC4 do in these assays?
Pol kappa inh: 0%; WRN helicase inh-1: -5%; Pol beta inh: 11%; Pol iota inh: 41%; FEN1 inhibitor: -13%; Pol eta inh: 1%

How did Cc1ccc(CC(=O)Nc2c(C(=O)N3CCN(c4ccccc4F)CC3)oc3ccccc23)cc1 do in these assays?
Pol kappa inh: -8%; Pol beta inh: -19%; Pol iota inh: 8%; FEN1 inhibitor: 11%; Pol eta inh: -12%

Results for N=C1/C(=C\c2ccc(-c3cc(Cl)cc(Cl)c3)o2)C(=O)N=C2SC=C(c3ccccc3)N12 ?
Pol kappa inh: -15%; WRN helicase inh-1: 1%; Pol beta inh: -20%; Pol iota inh: inconclusive; FEN1 inhibitor: 7%; Pol eta inh: -9%

How did CCCOc1ccc(C(=O)CCN2CCN(C(=O)OCC)CC2)cc1 do in these assays?
Pol kappa inh: -4%; WRN helicase inh-1: inconclusive; Pol beta inh: -14%; Pol iota inh: 25%; FEN1 inhibitor: -1%; Pol eta inh: -12%; WRN helicase inh-2: -16%; TO DNA binding: -6%; BLM helicase inh: -18%

Results for Cc1nn(-c2cccc(C(=O)O)c2)c(C)c1[N+](=O)[O-] ?
Pol kappa inh: -7%; WRN helicase inh-1: -1%[57.1 µM]; Pol beta inh: -2%; Pol iota inh: 29%; FEN1 inhibitor: 3%; Pol eta inh: -4%

Results for Cc1ccc(NC(=O)CN2C(=O)N/C(=C/c3ccc(N4CCOCC4)cc3)C2=O)cc1 ?
Pol kappa inh: -3%; WRN helicase inh-1: -29%[57.1 µM]; Pol beta inh: -7%; Pol iota inh: 39%; FEN1 inhibitor: -7%; Pol eta inh: -15%

What do the screens show for `COc1ccc(S(=O)(=O)NCc2nc(-c3ccccc3)no2)cc1`?
Pol kappa inh: 11%; Pol beta inh: 10%; Pol iota inh: inconclusive; FEN1 inhibitor: -7%; Pol eta inh: -8%
